Bioassay records as filed in PubChem BioAssay.
CYP2C19 inhib: blockers of cytochrome P450 2C19 activity – biochemical, luminescence, ADME assay, primary screen | P33261 | CYP2C19 Supersomes, luciferin-H EGE luminescence, 30 min | inhibition, % at 5 µM | hit rate 21% among 96,000;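 active means CYP2C19 inhibition above a set limit at 5 µM in the primary screen, cut at about 50% in these data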;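 further: plate controls were negative control wells for no effect and 2.5 mM tranylcypromine positive control for full effect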
Measles CPE: compounds protecting cells from measles virus cytopathic effect, primary screen, measles RdRp inhibitor project, single point, MLSMR library, absorbance; hit rate 1.5% among 140,000; Measles virus-infected cells, CPE protection; protection (pct of control), % at 4 µM; in the data active means protection mostly above about 24%, no sharp cut-off; inactive means mostly below about 26%
CYP2C19 act: human CYP2C19 activators, primary screen, biochemical, luminescence. Cytochrome P450 2C19 (Homo sapiens), P33261. recombinant CYP2C19, luciferin-H EGE luminescence; hits give high values; 0 = fully inhibited enzyme, 1 = untreated enzyme. activation factor at 5 µM. 96,000 tested, under 10 active. AID 1025, 2008;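 active means activation factor of at least 2 at 5 µM in the primary screen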;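 further: 0 = wells with 2.5 mM tranylcypromine and 1 = vehicle-only wells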
CYP2C9 inhib: blockers of cytochrome P450 2C9 activity – biochemical, luminescence, ADME assay, primary screen | P11712 | CYP2C9 Supersomes, luciferin-H conversion | inhibition, % at 5 µM | hit rate 20% among 96,000;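 active means blocking of liver enzyme CYP2C9 beyond about 50% at 5 µM, limit read from the data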
Target sequence (P11712 whole entry, looked up): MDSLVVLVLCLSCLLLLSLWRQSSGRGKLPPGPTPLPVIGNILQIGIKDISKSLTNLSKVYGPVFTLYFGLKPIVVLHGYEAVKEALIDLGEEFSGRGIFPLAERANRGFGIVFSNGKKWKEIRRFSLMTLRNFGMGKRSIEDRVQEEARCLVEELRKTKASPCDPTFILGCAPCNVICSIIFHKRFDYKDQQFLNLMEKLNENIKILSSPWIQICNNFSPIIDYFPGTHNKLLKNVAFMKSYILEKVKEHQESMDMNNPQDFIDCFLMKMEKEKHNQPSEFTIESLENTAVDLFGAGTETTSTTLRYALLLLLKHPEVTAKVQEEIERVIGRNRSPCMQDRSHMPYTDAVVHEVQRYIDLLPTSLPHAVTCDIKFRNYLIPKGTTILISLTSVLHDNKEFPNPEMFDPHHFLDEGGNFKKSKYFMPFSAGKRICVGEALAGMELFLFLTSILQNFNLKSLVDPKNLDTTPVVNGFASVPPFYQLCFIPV
CYP2C9 act: human CYP2C9 activators, primary screen, biochemical, luminescence | hit rate 1.4% among 96,000 | activation factor at 5 µM | recombinant CYP2C9, luciferin-H conversion; hits give high values; factor 1 = untreated enzyme, 0 = blocked | AID 1024, 2008 | Cytochrome P450 2C9 (Homo sapiens), P11712;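 active means activation factor of 2 or more for CYP2C9 at a 5 µM dose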;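 further: 0 = sulfaphenazole-blocked wells and 1 = vehicle-only wells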
The depositor's hits bear a star; x = no result shown. The list is not random: actives were taken first. Their share in the collection is about 22%.

SMILES | CYP2C19 inhib | Measles CPE | CYP2C19 act | CYP2C9 inhib | CYP2C9 act
Cc1ccc(-n2c(N)c(C#N)c(-c3ccc(Cl)cc3)c(C#N)c2=O)cc1 | 5 | 1 | 0.9 | 2 | 1
O=C(CCCOc1ccccc1)Nc1ccc2c(c1)OCCO2 | 81* | 7 | 0.2 | 55* | 0.4
CCn1cc(/C=N\NC(=O)c2c[nH]c3ccccc23)c(C)n1 | x | 18 | x | x | x
COc1ccc(/C=N/NC(=O)CSCc2ccc([N+](=O)[O-])cc2)cc1OC | x | 26 | x | x | x
Cn1c(SCc2ccccc2Cl)nc2ccccc21 | 73* | 15 | 0.3 | -28 | 1.3
Cc1noc(C)c1C(=O)N1CCN(CCc2ccccc2)CC1 | 17 | 16 | 0.8 | 7 | 0.9
CCOC(=O)N1CCC(NC(=O)C2CCN(S(=O)(=O)c3cccs3)CC2)CC1 | 9 | 4 | 0.9 | 22 | 0.8
Cc1cccc(N2CCN(C(=O)c3cc4n(n3)C(C(F)(F)F)CC(c3ccco3)N4)CC2)c1C (configuration not stated) | 1 | 5 | 1 | 88* | 0.1
C=CCNC(=O)c1ccccc1NS(=O)(=O)c1ccccc1 | 68* | 10 | 0.3 | -129 | 2.3*
Cc1cc(=O)oc2ccc(OCC(=O)N3CCC(C)CC3)cc12 | 55* | 10 | 0.5 | 15 | 0.9
Cc1cc(=O)oc2cc(OCC(=O)N3CCCC(C)C3)ccc12 (configuration not stated) | 29 | 20 | 0.7 | -43 | 1.4
Cc1ccc(-n2nc3c(c2NC(=O)c2ccccc2Br)CS(=O)C3)cc1 (configuration not stated) | 34 | 9 | 0.7 | 44 | 0.6
O=C(CSc1nnc(Cc2cccs2)n1-c1ccccc1)NC1CCCCC1 | 55* | 32 | 0.5 | 72* | 0.3
Cn1c(=O)c2c(nc(CN3CCN(C(=O)c4ccco4)CC3)n2Cc2ccccc2)n(C)c1=O | 27 | 4 | 0.7 | 37 | 0.6
O=C(CNC(=O)c1ccccc1)NCC1COc2ccccc2O1 (configuration not stated) | 26 | 5 | 0.7 | 16 | 0.8
COc1ccc(CNC(=O)C2CCCN2S(=O)(=O)c2ccccc2)cc1 (configuration not stated) | 77* | 26 | 0.2 | 34 | 0.7
CCCCN(CCCC)CCCNC(=O)CC1Oc2ccc(C)cc2NC1=O (configuration not stated) | -18 | 15 | 1.2 | 23 | 0.8
CC(=O)c1cccc(NC(=O)c2ccc(N(Cc3ccc(C)cc3)S(C)(=O)=O)cc2)c1 | 85* | 10 | 0.1 | 85* | 0.1
CC#CCN(CC#CC)S(=O)(=O)c1ccc(S(=O)(=O)N2CCOCC2)cc1 | 36 | 30 | 0.6 | 44 | 0.6
Cc1ccc(CNC(=O)C2CCN(S(=O)(=O)c3ccc4c(c3)OCCCO4)CC2)cc1 | x | 10 | x | x | x
CS(=O)(=O)N1CCN(c2ccc(NC(=O)CSc3ccc(Cl)cc3)cc2)CC1 | -2 | 17 | 1 | 16 | 0.8
Cc1cc(NS(=O)(=O)c2ccc(NC(=O)CCCOc3ccc(Cl)cc3)cc2)no1 | 22 | 2 | 0.8 | 58* | 0.4
CCn1c(O)c(N=NC(=O)CNc2ccc(C)cc2)c2ccccc21 | x | 5 | x | x | x
CCC(C)N=CC1=C(O)CC(c2ccccc2)CC1=O (configuration not stated) | 52* | 17 | 0.5 | 45 | 0.5
COc1cc(OC)c(C2=NOC(C(=O)NCc3ccc4c(c3)OCO4)C2)cc1Cl (configuration not stated) | 93* | 3 | 0.1 | -16 | 1.2
SMILES | CYP2C19 inhib | Measles CPE | CYP2C19 act | CYP2C9 inhib | CYP2C9 act
C=CCOc1cccc(C2C(C(=O)c3ccco3)=C(O)C(=O)N2CCN2CCOCC2)c1 (configuration not stated) | 4 | 1 | 1 | 5 | 0.9
CCOC(=O)c1c(C)oc2ccc(O)c(CN3CCCCC3)c12 | -2 | 1 | 1 | -7 | 1.1
C=C(C)Cn1c(-c2ccc(OC)cc2)nc2ccccc21 | 90* | 6 | 0.1 | 96* | 0
OC(COc1ccc2ccccc2c1)Cn1ccnc1 (configuration not stated) | 100* | 4 | 0 | 98* | 0
Cc1onc(-c2c(Cl)cccc2Cl)c1C(=O)Nc1ccc2c(c1)OCO2 | 40 | 14 | 0.6 | 81* | 0.2
COc1cccc(/C=N/n2c(N)nc3ccccc32)c1OC | 31 | 6 | 0.7 | 19 | 0.8
COc1ccccc1NC(=O)CN1CCN(CC(=O)Nc2ccc(OCc3ccccc3)cc2)CC1 | 87* | 15 | 0.1 | 79* | 0.2
Cc1noc(C)c1COc1cccc(C(=O)Nc2ccc(C#N)cc2)c1 | 5 | 13 | 0.9 | 26 | 0.7
CC1=NN(c2ccc(Cl)cc2)C(=O)C1C(c1ccccc1O)c1c(C)[nH]n(-c2ccc(Cl)cc2)c1=O (configuration not stated) | x | 5 | x | x | x
COc1ccc(CC(=O)Nc2nc(-c3cccnc3)cs2)cc1 | x | 35* | x | x | x
Cn1c(=O)c2c(nc(Br)n2Cc2ccc3ccccc3c2)n(C)c1=O | 39 | 9 | 0.6 | 28 | 0.7
CC1(C)Oc2ccc(C(=O)N3CCCC3)cc2N(CC(=O)NCc2ccccc2)C1=O | 26 | 6 | 0.7 | 13 | 0.9
Clc1ccc(C(c2nnnn2C2CCCCC2)N(Cc2cccnc2)Cc2ccco2)cc1 (configuration not stated) | x | 13 | x | x | x
Cc1ccc(S(=O)(=O)C(C#N)c2nc3ccccc3nc2N2CCN(C)CC2)cc1C (configuration not stated) | -14 | 2 | 1.1 | 75* | 0.2
c1ccc(Oc2nc(NCc3ccco3)nc(NCc3ccco3)n2)cc1 | 10 | 32 | 0.9 | -6 | 1.1
O=C1c2ccccc2C(=O)N1CCCON1C(=O)c2ccccc2C1=O | x | 9 | x | x | x
O=C1c2ccccc2C(=O)N1CC1c2ccccc2CCN1C(=O)C1CCCCC1 (configuration not stated) | 73* | 9 | 0.3 | 27 | 0.7
O=c1c2ccsc2ncn1Cc1ccccc1F | 42 | 3 | 0.6 | 4 | 1
CCC(C)(C)n1nnnc1C(c1ccc(OC)c(OC)c1)N1CCN(c2cccc(OC)c2)CC1 (configuration not stated) | 56* | 3 | 0.4 | 86* | 0.1
COc1ccc(Br)c(C(=O)Nc2cccc(Cl)c2Cl)c1 | x | 21 | x | x | x
O=C(CCc1nc(-c2ccccc2)c(-c2ccccc2)o1)OCc1ccc(Br)cc1 | 58* | 7 | 0.4 | 81* | 0.2
CCOc1cc2c3c(c1)C1(Nc4ccccc4S1)C(=O)N3C(C)(C)CC2C (configuration not stated) | 88* | 8 | 0.1 | 100* | 0
CCc1nc2scc(-c3ccc(C)cc3)c2c(=O)n1N | x | 6 | x | x | x
